# Source: PubChem BioAssay (NCI)
# Compounds without any hit were thinned out: in the full panel of roughly 83,000, 20% have a hit.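 Testing used 96-well plates and a 48-hour single-concentration exposure. Example: -40 means 40% of the starting cells died.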 Unmarked numbers belong to inactive results. The source made the active and inactive calls. The calls were made as follows: active = growth percent below 10; inactive = the rest.
# Test system: UACC-257 melanoma
# Assay: NCI-60 one-dose screen, 48 h (100 = growth as untreated, 0 = no growth, -100 = all killed)
# Settings: 10 µM unless noted
row,SMILES,growth
1,CCCC/C(=C\c1ccc(O)c(O)c1)C(=O)NC(Cc1ccccc1)C(=O)C(=O)NCCc1ccc(OC)cc1 (stereo not given),100%
2,CCN(CC)c1ccc(/C=N/NC(=O)c2ccc(NS(C)(=O)=O)cc2)cc1,-4.47% (active)
3,Cc1ccc(C)c(NC2=C(Cl)C(=O)c3nc(C)ccc3C2=O)c1,-87.7% (active)
4,O=C(CSc1nnc(-c2cccs2)n1-c1ccccc1)Nc1ccccc1F,95.3%
5,Cc1ccc(CSC2=C(Cl)CN(c3ccc(Cl)cc3)C2=O)cc1,107%
6,Cn1ncc2c(C(=O)c3ccc(F)cc3)nc(C(C)(C)C)nc21,94.3%
7,O=C(CSc1nc2ccccc2c(=O)n1-c1ccccc1)N/N=C/c1ccc(Oc2ccc(Cl)cc2)cc1,96.9%
8,Cc1cccc(N2CCN(C3=C(Cl)C(=O)c4ncccc4C3=O)CC2)c1,61.5%
9,N/C(=N\C(N)=N\c1nc2ccccc2s1)c1ccc(Cl)cc1,105%
10,N#Cc1nc(-c2ccccc2)oc1N1CCC(C2(C(F)(F)F)N=N2)CC1,102%
11,CC(C)(C)c1cc(NC(=O)Nc2ccc(-c3cn4c5c(sc4n3)CCc3cn(CCCN4CCCCC4)cc3-5)cc2)no1,51.3%
12,Cc1csc(/N=C(N)/N=C(\N)c2cccc(Br)c2)n1,102%
13,Cc1cc2nc(C(Cl)Cl)nc(-c3ccc(S(=O)(=O)N(C)C)cc3)n2n1,87%
14,C#Cc1nc(/C=C\CCCCCCC(=O)NO)cs1,38.2%
15,O=C1C(SCc2ccccc2)=C(Cl)CN1c1ccccc1,106%
16,CN1c2ccccc2Sc2cc(/C=N/Nc3ccnc4cc(Cl)ccc34)ccc21,96.3%
17,NS(=O)(=O)c1ccc(CCn2c(-c3ccc(C(=O)O)cc3)nc(-c3ccccc3)c2-c2ccccc2)cc1,105%
18,CCCc1cc2cc(-n3nc(CC)c4c3CC(C)(C)CC4=O)cc(NC3CCC(O)CC3)c2c(=O)[nH]1 (stereo not given),29.1%
19,O=S(=O)(NCCCNc1nccc(-c2[nH]c(-c3ccccc3)nc2-c2ccc(F)c(O)c2)n1)c1cccc(F)c1,23.4%
20,CCCCCCNC(=O)Oc1ccc(/C(=C(/C)c2ccc(OC)cc2)c2ccc(OCCN3CCCCCC3)cc2)cc1,9.09% (active)

row,SMILES,growth
1,CCOC(=O)Nc1ccc2c(ccn2C(=O)c2cccc(F)c2)c1,74.4%
2,O=C(CCCCCCNC(=O)C(O)(O)C(F)(F)F)Nc1ccc(Cl)cc1,31%
3,CCS(=O)(=O)Nc1ccc(C(=O)CC2(O)C(=O)Nc3ccccc32)cc1 (stereo not given),103%
4,COc1cccc(N2CCN(C3=C(Cl)C(=O)c4ncccc4C3=O)CC2)c1,70.2%
5,Nn1c(=O)n(-c2cccc(C(F)(F)F)c2)c(=O)c2cc(-c3ccc(F)cc3F)ccc21,-8.9% (active)
6,CC(=O)N1N=C(c2cc3ccccc3oc2=O)CC1c1cn(-c2ccccc2)nc1-c1ccc(C)cc1 (stereo not given),99.4%
7,NS(=O)(=O)c1cccc(Nc2nc(SCC(=O)c3ccc(Cl)cc3)nc3c2CCC3)c1,104%
8,O=C(CCCCCCNC(=O)c1csc(Br)n1)NO,18.4%
9,Cc1[nH]c(C(=O)Nc2ccccc2OCc2cccc(C(=O)NCCN)c2)cc1Cl,99.4%
10,O=C(/C=C/Nc1ccc(S(=O)(=O)Nc2ncccn2)cc1)c1ccc(N=Cc2c(O)[nH]c3ccccc23)cc1,101%
11,Nc1cc(C(=O)N/N=C\c2ccc(OC(F)F)c(OC3CCCC3)c2)nn1CC(O)c1ccccc1 (stereo not given),104%
12,Cc1ccc(C(=O)Nc2ccc(CNCCN3CCOCC3)c(C(F)(F)F)c2)cc1C#Cc1cnc2cccnn12,-45.3% (active)
13,COc1cc2c3c(cc4c5c(ccc4c3c1OC)OCO5)N(CCN(C)C)C2=O,-32.9% (active)
14,Cc1ccc2c(n1)C(=O)C(Cl)=C(Nc1cccc(C)c1C)C2=O,-77.5% (active)
15,CN(C)CC(=O)Nc1nc(-c2cccc(NS(=O)(=O)c3cccc4c(N(C)C)cccc34)c2)cs1,86%
16,COc1ccc(NC2=C(Br)C(=O)C(C)=C(C)C2=O)cc1OC,96%
17,COc1cccc2c1[C@H](OC)[C@]13O[C@@]1(C2=O)[C@H](O)[C@H](C)[C@@](O)(C(=O)[C@@H]1O[C@H]1C)[C@@H]3O,-28.3% (active)
18,O=C(CCCCCCNC(=O)C(O)(O)C(F)(F)F)Nc1ncc(-c2ccccc2)s1,20.8%
19,Cc1ccc(-c2nc(SCC(=O)c3ccccc3)nc(Nc3ccc(S(N)(=O)=O)cc3)c2C#N)cc1,97.4%
20,NC(=O)c1c(NC(=O)c2ccc(C(F)(F)F)cc2)sc2c1CCC(=O)C2,-18% (active)

# Test system: M14 melanoma
# Assay: as above
# Settings: 10 µM unless noted
row,SMILES,growth
1,CCCC/C(=C\c1ccc(O)c(O)c1)C(=O)NC(Cc1ccccc1)C(=O)C(=O)NCCc1ccc(OC)cc1 (stereo not given),95%
2,CCN(CC)c1ccc(/C=N/NC(=O)c2ccc(NS(C)(=O)=O)cc2)cc1,0.0523% (active)
3,Cc1ccc(C)c(NC2=C(Cl)C(=O)c3nc(C)ccc3C2=O)c1,-55.8% (active)
4,O=C(CSc1nnc(-c2cccs2)n1-c1ccccc1)Nc1ccccc1F,74.7%
5,Cc1ccc(CSC2=C(Cl)CN(c3ccc(Cl)cc3)C2=O)cc1,107%
6,Cn1ncc2c(C(=O)c3ccc(F)cc3)nc(C(C)(C)C)nc21,100%
7,O=C(CSc1nc2ccccc2c(=O)n1-c1ccccc1)N/N=C/c1ccc(Oc2ccc(Cl)cc2)cc1,48.8%
8,Cc1cccc(N2CCN(C3=C(Cl)C(=O)c4ncccc4C3=O)CC2)c1,75.3%
9,N/C(=N\C(N)=N\c1nc2ccccc2s1)c1ccc(Cl)cc1,87.6%
10,N#Cc1nc(-c2ccccc2)oc1N1CCC(C2(C(F)(F)F)N=N2)CC1,102%
11,CC(C)(C)c1cc(NC(=O)Nc2ccc(-c3cn4c5c(sc4n3)CCc3cn(CCCN4CCCCC4)cc3-5)cc2)no1,-93.6% (active)
12,Cc1csc(/N=C(N)/N=C(\N)c2cccc(Br)c2)n1,86.6%
13,Cc1cc2nc(C(Cl)Cl)nc(-c3ccc(S(=O)(=O)N(C)C)cc3)n2n1,37.1%
14,C#Cc1nc(/C=C\CCCCCCC(=O)NO)cs1,61.6%
15,O=C1C(SCc2ccccc2)=C(Cl)CN1c1ccccc1,97.7%
16,CN1c2ccccc2Sc2cc(/C=N/Nc3ccnc4cc(Cl)ccc34)ccc21,92.7%
17,NS(=O)(=O)c1ccc(CCn2c(-c3ccc(C(=O)O)cc3)nc(-c3ccccc3)c2-c2ccccc2)cc1,105%
18,CCCc1cc2cc(-n3nc(CC)c4c3CC(C)(C)CC4=O)cc(NC3CCC(O)CC3)c2c(=O)[nH]1 (stereo not given),27.2%
19,O=S(=O)(NCCCNc1nccc(-c2[nH]c(-c3ccccc3)nc2-c2ccc(F)c(O)c2)n1)c1cccc(F)c1,29.3%
20,CCCCCCNC(=O)Oc1ccc(/C(=C(/C)c2ccc(OC)cc2)c2ccc(OCCN3CCCCCC3)cc2)cc1,-63.5% (active)

row,SMILES,growth
1,CCOC(=O)Nc1ccc2c(ccn2C(=O)c2cccc(F)c2)c1,25.3%
2,O=C(CCCCCCNC(=O)C(O)(O)C(F)(F)F)Nc1ccc(Cl)cc1,34.4%
3,CCS(=O)(=O)Nc1ccc(C(=O)CC2(O)C(=O)Nc3ccccc32)cc1 (stereo not given),105%
4,COc1cccc(N2CCN(C3=C(Cl)C(=O)c4ncccc4C3=O)CC2)c1,81.7%
5,Nn1c(=O)n(-c2cccc(C(F)(F)F)c2)c(=O)c2cc(-c3ccc(F)cc3F)ccc21,17.1%
6,CC(=O)N1N=C(c2cc3ccccc3oc2=O)CC1c1cn(-c2ccccc2)nc1-c1ccc(C)cc1 (stereo not given),101%
7,NS(=O)(=O)c1cccc(Nc2nc(SCC(=O)c3ccc(Cl)cc3)nc3c2CCC3)c1,101%
8,O=C(CCCCCCNC(=O)c1csc(Br)n1)NO,29.4%
9,Cc1[nH]c(C(=O)Nc2ccccc2OCc2cccc(C(=O)NCCN)c2)cc1Cl,85.5%
10,O=C(/C=C/Nc1ccc(S(=O)(=O)Nc2ncccn2)cc1)c1ccc(N=Cc2c(O)[nH]c3ccccc23)cc1,109%
11,Nc1cc(C(=O)N/N=C\c2ccc(OC(F)F)c(OC3CCCC3)c2)nn1CC(O)c1ccccc1 (stereo not given),110%
12,Cc1ccc(C(=O)Nc2ccc(CNCCN3CCOCC3)c(C(F)(F)F)c2)cc1C#Cc1cnc2cccnn12,-7.89% (active)
13,COc1cc2c3c(cc4c5c(ccc4c3c1OC)OCO5)N(CCN(C)C)C2=O,-54.5% (active)
14,Cc1ccc2c(n1)C(=O)C(Cl)=C(Nc1cccc(C)c1C)C2=O,-29.2% (active)
15,CN(C)CC(=O)Nc1nc(-c2cccc(NS(=O)(=O)c3cccc4c(N(C)C)cccc34)c2)cs1,100%
16,COc1ccc(NC2=C(Br)C(=O)C(C)=C(C)C2=O)cc1OC,104%
17,COc1cccc2c1[C@H](OC)[C@]13O[C@@]1(C2=O)[C@H](O)[C@H](C)[C@@](O)(C(=O)[C@@H]1O[C@H]1C)[C@@H]3O,-89.7% (active)
18,O=C(CCCCCCNC(=O)C(O)(O)C(F)(F)F)Nc1ncc(-c2ccccc2)s1,14.3%
19,Cc1ccc(-c2nc(SCC(=O)c3ccccc3)nc(Nc3ccc(S(N)(=O)=O)cc3)c2C#N)cc1,36.7%
20,NC(=O)c1c(NC(=O)c2ccc(C(F)(F)F)cc2)sc2c1CCC(=O)C2,-22% (active)
